Screens: PubChem, National Center for Advancing Translational Sciences (NCATS)
Rows were chosen to be rich in hits. Some 12% of all compounds tested hit in one or more screens of this group.
JMJD2A Tudor: inhibitors of human JMJD2A Tudor domain. AlphaScreen JMJD2A-Tudor / H3K4me3 peptide binding. Potency, µM (top dose mostly 114 µM), for inactives: at the top dose activity change, negative = inhibition, hits mostly inhibitors. actives 4.4% (n = 390,000). AID 504339; also: % is scaled to controls: 0 for no effect and ±100 for the full control effect; nearly all actives have a fitted effect of over 50% in size
G9a inh: inhibitors of human histone lysine methyltransferase G9a. Q96KQ7. G9a H3K9 monomethylation, AlphaScreen, 2 h. Potency, µM (top dose mostly 102 µM), without a hit: top-dose activity, negative = inhibition, hits mostly inhibitors. actives 8.8% (n = 350,000); also: % is scaled to controls: 0 for no effect and ±100 for the full control effect; nearly all actives have a fitted effect of over 75% in size
Target sequence (Q96KQ7 913-1193 limits assumed): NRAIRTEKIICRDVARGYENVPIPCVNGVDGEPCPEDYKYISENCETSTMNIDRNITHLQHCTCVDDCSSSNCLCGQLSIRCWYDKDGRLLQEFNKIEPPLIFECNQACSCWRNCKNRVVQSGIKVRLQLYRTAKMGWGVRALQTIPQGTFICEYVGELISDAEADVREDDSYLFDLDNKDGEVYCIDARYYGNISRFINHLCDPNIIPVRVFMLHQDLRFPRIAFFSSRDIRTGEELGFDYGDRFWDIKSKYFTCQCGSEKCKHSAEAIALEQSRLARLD
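Compounds were preincubated with 20 nM G9a for 15 min, after which biotinylated H3K9 peptide (500 nM) and SAM (20 uM) started a 2 h room-temperature reaction. Monomethylated product was quantified by antibody-based AlphaScreen chemiluminescence.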
BAZ2B block: BAZ2B (human) inhibition | Q9UIF8 | AlphaScreen BAZ2B-H3K14Ac peptide displacement | Potency, µM (top dose mostly 114 µM), without a hit: at the top dose activity change, negative = inhibition, most hits filed as inhibitors | actives 4.4% (n = 360,000); also: % is scaled to controls: 0 for no effect and ±100 for the full control effect; nearly all actives have a fitted effect of over 60% in size
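AlphaScreen displacement of biotin-H3(5-23)K14Ac peptide (50 nM final) from BAZ2B (50 nM final) in PBS pH 7.4, 0.01% Tween-20; complex preformed 30 min RT, then compounds (top 110 uM) 30 min RT, beads 20 min dark.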
HP1b binding inh: inhibitors of HP1-beta chromodomain binding to methylated histone tails; P83916; AlphaScreen HP1-beta / biotin-H3K9me3 peptide binding; Potency, µM (highest dose often 114 µM), without a hit: at the top dose activity change, negative = inhibition, most hits filed as inhibitors; actives 0.56% (n = 390,000); AID 540317; also: nearly all actives have a fitted effect of over 70% in size
Target sequence (P83916 whole entry, looked up): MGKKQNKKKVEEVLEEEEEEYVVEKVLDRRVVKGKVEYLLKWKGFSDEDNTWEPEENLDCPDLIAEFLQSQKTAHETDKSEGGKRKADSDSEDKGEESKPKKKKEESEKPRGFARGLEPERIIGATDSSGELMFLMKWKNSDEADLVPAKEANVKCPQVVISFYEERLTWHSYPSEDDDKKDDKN
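Compound inhibition of the preformed complex between 50 nM HP1-beta and 50 nM biotinylated H3K9me3 peptide was read by AlphaScreen. Buffer was PBS pH 7.4 with 0.01% Tween-20. Incubations ran 30 min at room temperature, with 10 ug/mL donor/acceptor beads.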
Sfp inh: Sfp phosphopantetheinyl transferase inhibition. Q9F4F7. Biochemical Sfp PPTase activity, qHTS. Potency, µM, inactives show largest response in the series, negative = inhibition, most hits filed as inhibitors. actives 3.5% (n = 310,000). AID 1490;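 also: the enzyme is Sfp with the accession as filed and its product quenches rhodamine fluorescence; 0% = enzyme reaction without inhibitor and -100% = no enzyme wells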
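Fluorescence-quenching assay with 15 nM Sfp, 5 uM rhodamine-CoA and 12.5 uM BHQ-2-labelled ybbR peptide in pH 7.6 Hepes/MgCl2 buffer. Enzyme was pre-incubated with compound for 15 min at room temperature. Rate was taken from the 30-min fluorescence change (525/598 nm).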
* marks the source's active call; other numbers are inactive results; ? = inconclusive; . = not tested or not shown; [ ] = another dose, or the depositor's remark. Calls follow the shape of the dose curve; as a rule, active = well fitted curve in the direction sought with a large enough effect; inconclusive = small, poorly fitted or top-dose-only effect, or another doubt; inactive = no such curve, though single readings can be large; an effect the other way counts as inactive or inconclusive. Potency is read from the fitted curve at half-maximal effect.

SMILES | JMJD2A Tudor | G9a inh | BAZ2B block | HP1b binding inh | Sfp inh
CN(C)c1ccc(-n2cc3c(=O)n(C)c(=O)n(C)c3c2)cc1 | ? | 45µM* | 35µM* | ? | 5%
CCN(CC)CCC(=O)N1c2ccccc2Sc2ccc(Cl)cc21 | -11% | -39%[12.7 µM] | 3% | 38% | 8%
C=CCNC(=S)Nc1sc2c(c1C(N)=O)CCCC2 | -34% | 18µM* | -38% | ? | 50µM*
Cc1ccc(NC(=O)CSCC(=O)Nc2ccc(N3CCOCC3)cc2N2CCOCC2)cc1 | -19% | 50µM* | 9% | 7% | .
CCN1CCN(c2ccc(S(=O)(=O)N3CCCCC3)cc2NC(=O)c2cccc(C(F)(F)F)c2)CC1 | -34% | 13µM* | -9% | -11% | .
COc1ccc([N+](=O)[O-])cc1-n1cccc1 | ? | 5%[59 µM] | 50µM* | ? | 6%
Cc1ccnc(N2C(=O)c3cccc4c([N+](=O)[O-])ccc(c34)C2=O)c1 | -25% | ? | 5% | 2% | -9%
CCOC(=O)c1c(/N=C/c2cc(OC)cc([N+](=O)[O-])c2O)sc(C)c1C | ? | 20µM* | 50µM* | ? | ?
CCCC/C(O)=C1\C(=O)CCCC1=NCCc1c(C)[nH]c2ccc(OC)cc12 | ? | 71µM* | ? | -24% | 14%
COc1ccc(-n2ccnc(NCc3ccc(Cl)cc3)c2=O)cc1 | -10% | 11%[59 µM] | 16% | 51% | .
CCOc1ccc(S(=O)(=O)Nc2ccc(C(=O)NN)cc2)cc1 | -5% | 23%[12.7 µM] | -15% | 54% | -6%
NC(=O)c1cc2ccccc2o/c1=N\NC(=O)c1ccccc1O | -20% | 32µM* | ? | 48% | -13%
C/C(=N\NC(=O)c1nnn(-c2nonc2N)c1CN(C)c1ccccc1)c1ccccn1 | 22µM* | 49%[59 µM] | 8.9µM* | 35% | 10%
CCOc1ccccc1C(=O)Nc1nn[nH]n1 | 56µM* | 25µM* | 50µM* | ? | 23%
Cc1cc(=O)[nH]c(SCC(=O)c2ccc(F)c(C)c2)n1 | -3% | . | 10% | 40% | 6%
Cc1ccc2nc(CCc3ccc(N)cc3)[nH]c2c1 | ? | 35µM* | ? | -2% | 5%
N=c1n(CCN2CCCCC2)c2ccccc2n1CC(O)c1cccc(Br)c1 (stereo unspecified) | -20% | 50µM* | -10% | 32% | -5%
CCC(C)Nc1nc(-c2ccc3c(c2)NC(=O)CO3)cs1 (stereo unspecified) | ? | 50µM* | ? | -1% | ?
Cc1ccc(/C=C/C(=O)Nc2cc(=O)n(C)c(=O)n2C)o1 | ? | 4µM* | -5% | -29% | -81%
O=C(CCN1C(=O)/C(=C/c2ccccc2)SC1=S)NCCCN1CCOCC1 | -13% | 8% | -13% | 4% | -4%
O=C(O)/C(=C\c1cccc(F)c1)c1ccc(S(=O)(=O)N2CCCCC2)s1 | ? | 56µM* | ? | 1% | -28%
COC(=O)c1cc(OC)c(OC)c(OC)c1NC(=O)c1cc(=O)n(C)c(=O)n1C | -5% | 28µM* | -9% | 22% | .
O=C(CSc1cn[nH]n1)Nc1nc2ccccc2s1 | -13% | 40µM* | -1% | 34% | 35%
CCc1ccc(NC(=O)CSC2=Nc3ccccc3C3=NC(CCC(=O)NCCc4ccccc4)C(=O)N23)cc1 (stereo unspecified) | -30% | -4%[59 µM] | -22% | 19% | .
NS(=O)(=O)c1ccc(CNC(=O)/C=C/c2ccccc2[N+](=O)[O-])cc1 | -14% | ? | 1% | 16% | 8%
SMILES | JMJD2A Tudor | G9a inh | BAZ2B block | HP1b binding inh | Sfp inh
CCN1C(=O)[C@H]2[C@@H](c3ccc(C)cc3)N3C(=O)N(c4ccccc4)C(=O)[C@@]3(CC)[C@H]2C1=O | -7% | -8% | -4% | 38% | 20%
COc1c(C)cc(NC(=O)c2ccc3c(c2)NC(=O)CO3)cc1C | -18% | -2% | -14% | 16% | 11%
COC(=O)c1cccc(-n2c(=O)n(Cc3ccccc3)c(=O)c3[nH]cnc32)c1C | -14% | 18µM* | -5% | 5% | -26%
Cc1sc2nc(CSCC(=O)N(C)c3ccccc3)[nH]c(=O)c2c1C | -13% | 5%[59 µM] | -5% | 36% | -14%
CC#CCN1c2ccccc2[C@]23C[C@@H](C(=O)OC)N(S(=O)(=O)c4ccc(C)cc4)C2=NC(C(=O)OC)=C(C(=O)OC)[C@H]13 | . | . | . | . | 6%
CN(C)S(=O)(=O)c1cccc(NC(=S)Nc2cccc3cnccc23)c1 | -35% | . | 18% | ? | 2.5µM*
Cc1cc(/C=N/NC(=O)c2cccc(F)c2)c(C)n1-c1ccccc1 | ? | -46% | -32% | -2% | 6%
CCOc1ccc(CCNC(=O)C2CC(C)=CCC2C(=O)O)cc1OCC (stereo unspecified) | 25µM* | 22µM* | 50µM* | ? | 7%
CSc1ccccc1NC(=O)c1cnccn1 | -24% | 25µM* | 0% | 6% | -27%
N#CCCCS(=O)(=O)c1nnnn1-c1ccc(F)cc1Br | . | . | . | . | 7%
COc1ccc(C(=O)N/C(=C\c2ccccc2)C(=O)NC(CC(C)C)C(=O)O)cc1 (stereo unspecified) | -9% | 4% | -1% | 9% | 14%
Cc1cc(C)c(NC(=O)C2CCCCN2C)c(C)c1 (stereo unspecified) | -14% | 89µM* | ? | 25% | -1%
O=C(/C=C/Nc1ccccc1F)c1cccs1 | -8% | 32µM* | 1% | 28% | 9%
